Laboratory results taken from ChEMBL document CHEMBL3988442, “University of Dundee, Small-Polar-MMV Screening Library” (2021).
Out of some 48,000 compounds screened, about 13,000 (27%) showed an effect of 50% or more. Some of the results follow.

system: Wolbachia pipientis; assay: Anti-Wolbachia Cell-Based Screen; assay type: functional; design: scale not given: in the data most compounds retested in dose-response had high values; details: 5 µM

SMILES	Percent Effect [%]
Cc1cnn(CC(=O)N2CCCN(c3ncccc3C#N)CC2)c1	99.25
CCn1ncc2c1CCCC2NCc1cc(Cl)c(OC)c(OC)c1 (stereo unspecified)	-1.567
COc1ccc(CNC(c2cccc(F)c2)c2cnn(C)c2)cc1 (stereo unspecified)	4.131
Cn1cc(CC(CNC(=O)Nc2cccc(Cl)c2)C(N)=O)cn1 (stereo unspecified)	3.636
COCCN(Cc1ccoc1)C(=O)c1ccccn1	112.1
O=C1CCC2(CCCN(C(=O)Cc3ccccn3)C2)N1 (stereo unspecified)	-49.82
Cc1ccc(-c2nnc(CN3CCCC(O)(CO)CC3)o2)n1C (stereo unspecified)	-4.067
COCCn1ccnc1C1CCN(C(=O)C(O)c2ccc(F)cc2)CC1 (stereo unspecified)	-18.13
CCN(CC)C(=O)[C@@H]1C[C@@H](NC(=O)c2ccoc2)CN1C	5.596
CN(C)C(=O)c1cccnc1-c1ccc2c(c1)OCO2	-0.5608
CS(=O)(=O)NCc1cc2n(n1)CCCN(Cc1cc3ccccc3o1)C2	0.8182
N#Cc1ccc(N2CCCC2Cn2cccn2)nc1 (stereo unspecified)	15.37
CCN(CC)C(=O)c1ccn(COc2cc(C)cc(C)c2)n1	11.03
Clc1cccc(OCCCN2CCOC(Cn3cncn3)C2)c1 (stereo unspecified)	125.7
Cl.O=C(CCc1cccc(C2CCNCC2)n1)N1CCCCC1	116.4
O=C1N(Cc2ccc(F)c(F)c2)CCCC12CCN(C1CCSCC1)C2 (stereo unspecified)	-6.504
O=C(CCn1cccc1)N1CCc2[nH]nc(COc3ccccc3)c2C1	87.66
CC(NC(=O)CCc1cccs1)c1nnc2n1CCCCC2 (stereo unspecified)	108.8
CC(C)c1nnc2n1CCN(C(C)c1nnc(-c3cccs3)o1)C2 (stereo unspecified)	-12.3
COc1ccc(S(=O)(=O)NCC(C)(O)c2cccs2)cc1Cl (stereo unspecified)	0.9761
CN(Cc1cccnc1)[C@@H]1CN(C(=O)CC2CC2)[C@@H]2CCCO[C@H]12.O=C(O)C(F)(F)F.O=C(O)C(F)(F)F	108.9

SMILES	Percent Effect [%]
CNC(=O)c1cc(OC)c(OC)cc1N(C)S(C)(=O)=O	-22.7
CCOCC(O)CN1CCN(C(=O)c2cc(F)cc(F)c2)CC1 (stereo unspecified)	99.72
Cc1ccc(N2CCC(c3nccn3Cc3cscn3)CC2)nn1	-11.8
N#Cc1ccc(F)c(CN2CCCC2Cn2cccn2)c1 (stereo unspecified)	-3.171
CCN(C)c1ncnc2c1CCN(c1ccc(C)nn1)CC2	88.89
Cc1cc(CNC2CCc3nc(C(C)C)nn3C2)on1 (stereo unspecified)	128.3
CC(C)S(=O)(=O)c1nnc(CCNC(=O)OC(C)(C)C)o1	16.12
CCC(CC)n1nc(C)cc1NC(=O)CC1CCOCC1	0.9076
CC(C)(CNc1ccccc1S(=O)(=O)C(F)F)N1CCOCC1	14.98
CN(C)C(=O)[C@@H]1C[C@@H]2[C@@H](CCN2Cc2nccs2)O1.O=C(O)C(F)(F)F	111.2
CCc1ccc(C(=O)N(CC)Cc2ccoc2)cc1S(C)(=O)=O	18.17
CCCn1c(C)c(CC(=O)NC)c2c1CC(C)(C)CC2=O	-16.12
O=C(NC[C@H]1OC[C@@H](NCc2ccccc2F)[C@@H]1O)Nc1ccccc1	-9.055
Cc1nc(CNC(=O)NCC(O)c2ccc(F)c(F)c2)cs1 (stereo unspecified)	9.084
O=C(NCCNC(=O)C1CCN(CC(F)(F)F)CC1)c1ccoc1	16.83
OC1CCN(Cc2ccc(CNc3ccc(Cl)cn3)cc2)CC1	-3.648
COCCN(Cc1ccc(C)o1)C(=O)Nc1nnc(C(F)F)s1	-29.25
Cc1c[nH]c(CN2CCOC(c3ccc(Cl)cc3)C2)c(C)c1=O (stereo unspecified)	100.9
CC1CCN(c2cc(NC(=O)C3CC3)ncn2)CC1	10.56
CC(C)NC(=O)CN(C)C1CCN(c2ccc(C#N)cn2)CC1	-9.804
